# According to PubChem BioAssay AID624167 (Sanford-Burnham Center for Chemical Genomics, 2012):
# Assay: Peg3 promoter luciferase inhibitors, potency, dose response, cell-based, HeLa, CREF/GAPDH counter-screen panel (AID 624167)
# Settings: CREF/GAPDH counter-screens; run 1, dose range 1, at 100 µM (top of the series)
row,Structure (SMILES),inhibition
1,CCCC(=O)NC(c1ccc(OC)cc1)c1ccc2cccnc2c1O (stereo not drawn),67.4%
2,CN1OC[C@@H]2CN(S(=O)(=O)c3cccc(C(F)(F)F)c3)[C@H](c3ccc(-c4cc5ccccc5o4)cc3)C[C@@H]21,70.1%
3,Cc1ccc(OCC(=O)c2cc(C)n(Cc3ccco3)c2C)c([N+](=O)[O-])n1,70.8%
4,CC(=O)c1ccc(-c2cnc3c(NC=O)cc(-c4ccccc4Oc4ccccc4)cn23)cc1,39.3%
5,O=C(CCn1cnc(-c2ccccc2)c1-c1ccccc1)N/N=C/c1ccccc1O,67.6%
6,O=C1C=CC(=O)N1c1ccc(-c2nc3ccccc3o2)cc1,100%
7,O=C(O)c1ccc(N/N=C/c2ccc(OC(=O)c3cccc(Cl)c3)cc2)cc1,96.4%
8,CC(C)(C)c1ccc(Cn2c(=O)cnc3ccccc32)cc1,88.2%
9,COc1ccc(/C=C2/CCCC(CN(C)C)C2=O)cc1 (stereo not drawn),80%
10,O=C(c1ccco1)N1CCN(C(c2ccccc2Cl)c2nnnn2Cc2cccs2)CC1 (stereo not drawn),69.4%
11,Cc1cc(NC(c2ccc(Cl)cc2)c2ccc3cccnc3c2O)no1 (stereo not drawn),39.3%
12,COc1ccc(Nc2ncnc3ccc(Br)cc23)c(OC)c1,90.8%
13,O=C(NNC(=O)c1cccnc1SCc1cccc([N+](=O)[O-])c1)c1ccccn1,6.38%
14,O=C(N/N=C/c1cc([N+](=O)[O-])ccc1O)c1ccc(COc2ccc3c(c2)CCC3)o1,27.1%
15,COc1ccc(/C=C2\SC(=S)N(CCCC(=O)NNC(=O)c3ccccc3O)C2=O)cc1,15%
16,CC(=O)c1cccc(-c2ccnc3c2CC(C(=O)Nc2cccc(NS(C)(=O)=O)c2)O3)c1 (stereo not drawn),51.4%
17,COc1ccc(N(C(=O)CCl)C(C(=O)NC2CCCCC2)c2cccnc2)cc1 (stereo not drawn),82.9%

row,Structure (SMILES),inhibition
1,CC1=CC2C(C(O)CC3(C)C2CC(C)C32OCOC23COCO3)C2(C)C/C(=C\O)C(=O)C=C12 (stereo not drawn),99.5%
2,C/C(=N\NC(=O)c1cc(C2CC2)nc2ccccc12)c1ccc(O)cc1O,22.7%
3,O=[N+]([O-])c1nn(-c2ccc3c(c2)OCCO3)n(O)c1=Nc1ccc(Cl)cc1,78.7%
4,C(=N\Nc1ccc2ccccc2n1)/c1ccc2c(c1)OCCO2,99.5%
5,CN1C/C(=C/c2ccccc2[N+](=O)[O-])C(=O)/C(=C\c2ccccc2[N+](=O)[O-])C1,50.1%
6,O=C(N/N=C/c1ccc(Cl)c([N+](=O)[O-])c1)c1cc(-c2ccc3c4c(cccc24)CC3)n[nH]1,75.4%
7,NC(C(=O)O)C1ON=C(Cl)C1O (stereo not drawn),67%
8,CCc1ccc(/C=C2\SC(=S)N(CCCC(=O)Nc3cc(C)on3)C2=O)cc1,75.9%
9,O=C(Nc1ccc(Cc2ccncc2)cc1)c1ccc([N+](=O)[O-])o1,88.7%
10,CCOc1cccc(/C=N/NC(=S)Nc2cc(S(=O)(=O)N3CCOCC3)ccc2N2CCOCC2)c1O,-13.9%
11,O=C(Nc1ccccc1)c1nc[nH]c1C(=O)NCCCCCCNC(=O)c1[nH]cnc1C(=O)Nc1ccccc1,-2.1%
12,Cc1ccc(OCC(=O)c2cc(C)n(-c3ccccc3)c2C)c([N+](=O)[O-])n1,73%
13,COc1ccc2c(c1)c(=Cc1ccc(N(C)C)cc1)c1cc(-c3ccccc3)[n+](C)n12,99.5%
14,CN(C)S(=O)(=O)c1ccc(-c2csc(N/N=C/c3ccc(O)cc3)n2)cc1,91.3%
15,COc1cccc(/C=N/NC(=O)c2c(C)nc3ccc(Cl)cn23)c1O,-55.4%
16,COc1ccc(C(NC(=O)C(C)C)c2ccc3cccnc3c2O)cc1 (stereo not drawn),31.4%
